Experimental data: PubChem BioAssay AID1159580 (chemical genetic matrix, 2015)
In all, about 5,500 compounds went through this assay and about 2,000 (36%) were called active. About 18% were inconclusive and are not listed. The list shows a part of the results. Unmarked numbers belong to inactive results. Rule as the data show it: active = normalized growth mostly below about 0.91 (no sharp cut-off); inconclusive = no clear call, values can overlap the other calls; inactive = mostly above about 0.92.

Test: chemical genetic growth profiling, strain panel (AID 1159580);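 also: tested at 20 µM; growth read once vehicle control cultures reached saturation at 30 °C; 1 = growth at the plate median or of vehicle wells; lower values mean less growth of the strain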
Details: growth OD
[1] = S. cerevisiae deletion strains, locus YHR030C, strain SLT2, active compounds read low
[2] = S. cerevisiae deletion strains, locus YHR079C, strain IRE1, active compounds read low
[3] = S. cerevisiae deletion strains, locus YJL095W, strain BCK1, active compounds read low
[4] = S. cerevisiae deletion strains, locus YJR066W, strain TOR1, active compounds read low
[5] = S. cerevisiae deletion strains, locus YLR113W, strain HOG1, active compounds read low
[6] = S. cerevisiae deletion strains, locus YNL183C, strain NPR1, active compounds read low
[7] = S. cerevisiae deletion strains, locus YOR231W, strain MKK1, active compounds read low
[8] = S. cerevisiae deletion strains, locus YPL256C, strain CLN2, active compounds read low
[9] = S. cerevisiae deletion strains, locus YDL101C, strain DUN1, active compounds read low

## O=C(Nc1ccccc1)OCC(CN1CCCCC1)OC(=O)Nc1ccccc1 (stereo unspecified)
[1]
  normalized growth: 1
[2]
  normalized growth: 1.03
[3]
  normalized growth: 1
[4]
  normalized growth: 0.925
[5]
  normalized growth: 1.01
[6]
  normalized growth: 0.949
[7]
  normalized growth: 1.01
[8]
  normalized growth: 0.988

## N/C(=N/OC(=O)Nc1ccccc1)c1ccc(C2SCCS2)cc1
S. cerevisiae deletion strains, locus YAL013W, strain DEP1, active compounds read low
  normalized growth: 0.889 (active)
S. cerevisiae deletion strains, locus YBR229C, strain ROT2, active compounds read low
  normalized growth: 0.892 (active)
[9]
  normalized growth: 0.753 (active)
S. cerevisiae deletion strains, locus YDL134C, strain PPH21, active compounds read low
  normalized growth: 0.972
S. cerevisiae deletion strains, locus YDR150W, strain NUM1, active compounds read low
  normalized growth: 0.851
S. cerevisiae deletion strains, locus YEL061C, strain CIN8, active compounds read low
  normalized growth: 0.833 (active)
S. cerevisiae deletion strains, locus YGR078C, strain PAC10, active compounds read low
  normalized growth: 0.879 (active)
S. cerevisiae deletion strains, locus YGR229C, strain SMI1, active compounds read low
  normalized growth: 1.01
[1]
  normalized growth: 0.343 (active)
S. cerevisiae deletion strains, locus YHR087W, strain rtc3, active compounds read low
  normalized growth: 0.829 (active)
S. cerevisiae deletion strains, locus YJR043C, strain POL32, active compounds read low
  normalized growth: 0.89 (active)
S. cerevisiae deletion strains, locus YJR075W, strain HOC1, active compounds read low
  normalized growth: 0.772 (active)
S. cerevisiae deletion strains, locus YKL190W, strain CNB1, active compounds read low
  normalized growth: 0.924 (active)
S. cerevisiae deletion strains, locus YLR039C, strain RIC1, active compounds read low
  normalized growth: 0.767 (active)
S. cerevisiae deletion strains, locus YLR085C, strain ARP6, active compounds read low
  normalized growth: 0.39 (active)
S. cerevisiae deletion strains, locus YLR262C, strain YPT6, active compounds read low
  normalized growth: 0.759 (active)
S. cerevisiae deletion strains, locus YML094W, strain GIM5, active compounds read low
  normalized growth: 0.801 (active)
S. cerevisiae deletion strains, locus YMR219W, strain ESC1, active compounds read low
  normalized growth: 0.884 (active)
S. cerevisiae deletion strains, locus YMR263W, strain SAP30, active compounds read low
  normalized growth: 0.87 (active)
S. cerevisiae deletion strains, locus YMR307W, strain GAS1, active compounds read low
  normalized growth: 0.557 (active)
S. cerevisiae deletion strains, locus YNL153C, strain GIM3, active compounds read low
  normalized growth: 0.652 (active)
S. cerevisiae deletion strains, locus YNL298W, strain CLA4 (second series), active compounds read low
  normalized growth: 0.797 (active)
S. cerevisiae deletion strains, locus YNL322C, strain KRE1, active compounds read low
  normalized growth: 0.991
S. cerevisiae deletion strains, locus YNR030W, strain Alg12, active compounds read low
  normalized growth: 0.81 (active)
S. cerevisiae deletion strains, locus YPL055C, strain LGE1, active compounds read low
  normalized growth: 0.694 (active)
S. cerevisiae deletion strains, locus YPR135W, strain CTF4, active compounds read low
  normalized growth: 0.436 (active)
S. cerevisiae strains, strain wild type, active compounds read low
  normalized growth: 0.988

## N/C(=N/O)c1ccc(Oc2ccc(C3SCCS3)cc2)c([N+](=O)[O-])c1
S. cerevisiae deletion strains, locus YAR019C, strain CDC15, active compounds read low
  normalized growth: 1.01
S. cerevisiae deletion strains, locus YBL105C, strain PKC1, active compounds read low
  normalized growth: 0.992
S. cerevisiae deletion strains, locus YBR135W, strain CKS1, active compounds read low
  normalized growth: 0.979
S. cerevisiae deletion strains, locus YBR136W, strain MEC1, active compounds read low
  normalized growth: 1.01
S. cerevisiae deletion strains, locus YBR160W, strain CDC28, active compounds read low
  normalized growth: 0.997
S. cerevisiae deletion strains, locus YDL017W, strain CDC7, active compounds read low
  normalized growth: 0.992
S. cerevisiae deletion strains, locus YDL028C, strain MPS1, active compounds read low
  normalized growth: 1.01
[9]
  normalized growth: 0.991
S. cerevisiae deletion strains, locus YDL108W, strain KIN28, active compounds read low
  normalized growth: 0.99
S. cerevisiae deletion strains, locus YDL132W, strain cdc53, active compounds read low
  normalized growth: 0.973
S. cerevisiae deletion strains, locus YDL214C, strain PRR2, active compounds read low
  normalized growth: 0.992
S. cerevisiae deletion strains, locus YDR052C, strain DBF4, active compounds read low
  normalized growth: 0.992
S. cerevisiae deletion strains, locus YDR054C, strain cdc34, active compounds read low
  normalized growth: 0.988
S. cerevisiae deletion strains, locus YDR226W, strain ADK1, active compounds read low
  normalized growth: 0.998
S. cerevisiae deletion strains, locus YDR477W, strain SNF1, active compounds read low
  normalized growth: 1.01
S. cerevisiae deletion strains, locus YER123W, strain YCK3, active compounds read low
  normalized growth: 1.01
S. cerevisiae deletion strains, locus YER133W, strain GLC7, active compounds read low
  normalized growth: 0.994
S. cerevisiae deletion strains, locus YFL009W, strain cdc4, active compounds read low
  normalized growth: 0.992
S. cerevisiae deletion strains, locus YFL029C, strain CAK1, active compounds read low
  normalized growth: 1
S. cerevisiae deletion strains, locus YFR003C, strain YPI1, active compounds read low
  normalized growth: 0.985
S. cerevisiae deletion strains, locus YFR019W, strain FAB1, active compounds read low
  normalized growth: 1.02
S. cerevisiae deletion strains, locus YFR028C, strain CDC14, active compounds read low
  normalized growth: 1
S. cerevisiae deletion strains, locus YGR040W, strain KSS1, active compounds read low
  normalized growth: 1
S. cerevisiae deletion strains, locus YGR052W, strain FMP48, active compounds read low
  normalized growth: 1.07
S. cerevisiae deletion strains, locus YGR092W, strain DBF2, active compounds read low
  normalized growth: 0.993
[1]
  normalized growth: 0.874
[2]
  normalized growth: 1.06
S. cerevisiae deletion strains, locus YHR082C, strain KSP1, active compounds read low
  normalized growth: 1.12
S. cerevisiae deletion strains, locus YHR205W, strain SCH9, active compounds read low
  normalized growth: 1.01
S. cerevisiae deletion strains, locus YIL147C, strain SLN1, active compounds read low
  normalized growth: 0.996
[3]
  normalized growth: 1.01
S. cerevisiae deletion strains, locus YJL128C, strain PBS2, active compounds read low
  normalized growth: 0.93
S. cerevisiae deletion strains, locus YJL157C, strain FAR1, active compounds read low
  normalized growth: 1.01
S. cerevisiae deletion strains, locus YJR016C, strain ILV3, active compounds read low
  normalized growth: 0.993
S. cerevisiae deletion strains, locus YJR066W, strain TOR1 (second series), active compounds read low
  normalized growth: 1.01
[4]
  normalized growth: 1.02
S. cerevisiae deletion strains, locus YKL048C, strain ELM1, active compounds read low
  normalized growth: 0.988
S. cerevisiae deletion strains, locus YKL067W, strain YNK1, active compounds read low
  normalized growth: 0.981
S. cerevisiae deletion strains, locus YKL101W, strain HSL1, active compounds read low
  normalized growth: 0.986
S. cerevisiae deletion strains, locus YKL193C, strain SDS22, active compounds read low
  normalized growth: 0.979
S. cerevisiae deletion strains, locus YKL203C, strain TOR2, active compounds read low
  normalized growth: 1.11
[5]
  normalized growth: 1.02
S. cerevisiae deletion strains, locus YLR133W, strain CKI1, active compounds read low
  normalized growth: 1.01
S. cerevisiae deletion strains, locus YLR403W, strain SFP1, active compounds read low
  normalized growth: 1.05
S. cerevisiae deletion strains, locus YML070W, strain DAK1, active compounds read low
  normalized growth: 1.01
S. cerevisiae deletion strains, locus YMR001C, strain CDC5, active compounds read low
  normalized growth: 1
S. cerevisiae deletion strains, locus YMR205C, strain PFK2 (second series), active compounds read low
  normalized growth: 0.994
S. cerevisiae deletion strains, locus YMR277W, strain FCP1, active compounds read low
  normalized growth: 0.995
S. cerevisiae deletion strains, locus YNL006W, strain LST8, active compounds read low
  normalized growth: 0.988
S. cerevisiae deletion strains, locus YNL020C, strain ARK1, active compounds read low
  normalized growth: 1.03
S. cerevisiae deletion strains, locus YNL161W, strain CBK1, active compounds read low
  normalized growth: 0.981
[6]
  normalized growth: 1.08
S. cerevisiae deletion strains, locus YNL207W, strain RIO2, active compounds read low
  normalized growth: 0.984
S. cerevisiae deletion strains, locus YNL222W, strain SSU72, active compounds read low
  normalized growth: 0.979
S. cerevisiae deletion strains, locus YNL307C, strain MCK1 (second series), active compounds read low
  normalized growth: 1.02
S. cerevisiae deletion strains, locus YOL078W, strain AVO1, active compounds read low
  normalized growth: 0.978
S. cerevisiae deletion strains, locus YOL136C, strain PFK27, active compounds read low
  normalized growth: 1.02
S. cerevisiae deletion strains, locus YOR061W, strain CKA2, active compounds read low
  normalized growth: 0.995
S. cerevisiae deletion strains, locus YOR119C, strain RIO1, active compounds read low
  normalized growth: 1.04
[7]
  normalized growth: 1.03
S. cerevisiae deletion strains, locus YOR329C, strain SCD5, active compounds read low
  normalized growth: 0.991
S. cerevisiae deletion strains, locus YPL031C, strain PHO85, active compounds read low
  normalized growth: 0.998
S. cerevisiae deletion strains, locus YPL153C, strain RAD53, active compounds read low
  normalized growth: 0.988
S. cerevisiae deletion strains, locus YPL204W, strain HRR25, active compounds read low
  normalized growth: 1
S. cerevisiae deletion strains, locus YPL209C, strain IPL1, active compounds read low
  normalized growth: 0.984
[8]
  normalized growth: 0.995
S. cerevisiae deletion strains, locus YPR025C, strain CCL1, active compounds read low
  normalized growth: 0.985
S. cerevisiae deletion strains, locus YPR106W, strain ISR1, active compounds read low
  normalized growth: 0.994
S. cerevisiae deletion strains, locus YPR111W, strain DBF20, active compounds read low
  normalized growth: 0.978
S. cerevisiae deletion strains, strain NNK1, active compounds read low
  normalized growth: 0.995
S. cerevisiae deletion strains, strain TSCII, active compounds read low
  normalized growth: 1.01
